# Inconclusive results are not listed. A structure can be active in one record and inactive in another. Active and inactive are the calls of the source. How the source made its calls: active means hit-call score of the fitted dose curve at least 0.9, where 1 is the maximum; inconclusive means response in the unintended direction; inactive means score below 0.9.
# Experiments:
# [1] = TOX21_p53_BLA_p2_viability: Viability Assessment in the Tox21 HCT-116 p53 Agonism Beta-lactamase Assay, Phase 2 (AID 2283591);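 further: compound exposure lasted 16 h at 37 °C; actives lower the ATP signal meaning cytotoxicity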
# Outline: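 HCT116 p53-bla cells, 4000/well, dosed after 5 h plating (217-fold dilution of DMSO stocks) and incubated 16 h at 37C. Viability taken as cellular ATP by CellTiter-Glo luminescence after 30 min RT; signal loss marks cytotoxicity.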
# [2] = molecular target: Cellular tumor antigen p53 (Homo sapiens) (UniProt P04637); assay: TOX21_p53_BLA_p2_ratio: Tox21 HCT-116 p53 Agonism Beta-lactamase Assay, Ratio, Phase 2 (AID 2283592)
# Cellular tumor antigen p53 (Homo sapiens), sequence (P04637 whole entry, looked up): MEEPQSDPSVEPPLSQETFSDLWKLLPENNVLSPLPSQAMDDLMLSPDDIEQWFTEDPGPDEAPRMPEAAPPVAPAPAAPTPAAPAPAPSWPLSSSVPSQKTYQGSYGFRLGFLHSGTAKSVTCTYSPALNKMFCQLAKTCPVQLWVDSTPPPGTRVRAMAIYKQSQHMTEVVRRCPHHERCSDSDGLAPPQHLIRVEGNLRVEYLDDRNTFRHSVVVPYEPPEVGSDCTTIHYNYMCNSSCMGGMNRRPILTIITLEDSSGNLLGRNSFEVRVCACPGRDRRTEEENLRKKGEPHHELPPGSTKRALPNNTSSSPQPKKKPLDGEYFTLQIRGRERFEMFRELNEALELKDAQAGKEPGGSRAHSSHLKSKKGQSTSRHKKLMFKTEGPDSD
# Outline: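 Cleaved-to-uncleaved substrate ratio (460 vs 530 nm) measured in HCT116 cells with an inducible beta-lactamase reporter linked to p53 activity. Compounds incubated 16 h at 37C before 2 h room-temperature CCF4-AM loading.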
# [3] = TOX21_p53_BLA_p3_viability: Viability Assessment in the Tox21 HCT-116 p53 Agonism Beta-lactamase Assay, Phase 3 (AID 2283593);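 further: cells exposed to compound for 16 h before reading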
# Outline: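 HCT116 cells, 4000/well, dosed 5 h after plating by pin transfer (217-fold dilution from DMSO stock) and incubated 16 h at 37C, 5% CO2. Viability read as ATP luminescence with CellTiter-Glo after 30 min at room temperature.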
# [4] = molecular target: Cellular tumor antigen p53 (Homo sapiens) (UniProt P04637); assay: TOX21_p53_BLA_p3_ratio: Tox21 HCT-116 p53 Agonism Beta-lactamase Assay, Ratio, Phase 3 (AID 2283596)
# Outline: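 Cells were seeded at 4000/well, rested 5 h at 37C, then dosed with DMSO compound solutions (217-fold dilution) for 16 h. CCF4-AM substrate was loaded for 2 h at room temperature, and the 460/530 nm emission ratio was fitted for gain of signal versus DMSO.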
# [5] = TOX21_p53_BLA_p4_viability: Viability Assessment in the Tox21 HCT-116 p53 Agonism Beta-lactamase Assay, Phase 4 (AID 2283597);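 further: hits lower the luminescence signal meaning cytotoxicity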
# Outline: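 Viability is taken as cellular ATP: after 16 h compound exposure of HCT116 cells and a 2 h room-temperature CCF4-AM substrate step, CellTiter-Glo reagent is added and luminescence is measured 30 min later.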
# [6] = molecular target: Cellular tumor antigen p53 (Homo sapiens) (UniProt P04637); assay: TOX21_p53_BLA_p5_ratio: Tox21 HCT-116 p53 Agonism Beta-lactamase Assay, Ratio, Phase 5 (AID 2283599)
# Outline: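 HCT-116 p53-bla cells (4000/well) plated 5 h, dosed with compound (217-fold DMSO dilution) for 16 h at 37 C; CCF4-AM substrate 2 h at room temperature. Activity is the 460/530 nm emission ratio (405 nm excitation), fitted in gain-of-signal direction versus DMSO.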
# [7] = TOX21_p53_BLA_p5_viability: Viability Assessment in the Tox21 HCT-116 p53 Agonism Beta-lactamase Assay, Phase 5 (AID 2283600)
# Outline: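 Viability is taken from cellular ATP content, measured by luciferase luminescence in the same wells after the beta-lactamase ratio read. Cells are seeded at 4000 per well and exposed to DMSO-dissolved compounds, diluted 217-fold, for 16 h.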
# [8] = molecular target: Cellular tumor antigen p53 (Homo sapiens) (UniProt P04637); assay: TOX21_p53_BLA_p4_ratio: Tox21 HCT-116 p53 Agonism Beta-lactamase Assay, Ratio, Phase 4 (AID 2283601)
# Outline: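 HCT-116 p53 beta-lactamase reporter cells (4000/well) preincubated 5 h, then compound (217-fold dilution of DMSO stock) for 16 h at 37C. CCF4-AM substrate added 2 h at room temperature; 460/530 nm emission ratio fitted upward versus DMSO.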
# [9] = Tanguay_ZF_120hpf_MORT_legacy: (Legacy) Oregon State University Tanguay Lab 120 Hour Post-fertilization zebrafish Assay for Mortality (AID 2283633)
# Outline: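 Mortality endpoint from a multiplexed whole-embryo zebrafish screen. Dechorionated wild-type embryos received compound at 6 hpf and remained under static exposure at 28C until 120 hpf, with death noted as a present/absent call.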
# [10] = Tanguay_ZF_120hpf_YSE_legacy: (Legacy) Oregon State University Tanguay Lab 120 Hour Post-fertilization zebrafish Assay for Yolk Sac Edema (AID 2283634)
# Outline: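 Readout: presence or absence of yolk sac edema at 120 hpf, fitted upward against DMSO controls. Exposure ran statically from 6 hpf in dechorionated embryos kept at 28C.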
# [11] = Tanguay_ZF_120hpf_AXIS_legacy: (Legacy) Oregon State University Tanguay Lab 120 Hour Post-fertilization zebrafish Assay for Body Axis Malformation (AID 2283635)
# Outline: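 Static 6–120 hpf chemical exposure of dechorionated wild-type 5D zebrafish, one per well at 28C; morphology endpoint scored binary at 120 hpf relative to DMSO control.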
# [12] = Tanguay_ZF_120hpf_SNOU_legacy: (Legacy) Oregon State University Tanguay Lab 120 Hour Post-fertilization zebrafish Assay for Snout Malformation (AID 2283637)
# Outline: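 Binary brightfield scoring of snout malformation at 120 hpf. Dechorionated 5D wild-type embryos, one per well, static exposure from 6 hpf at 28C, sealed and dark; final DMSO 0.64% (vol/vol), DMSO as baseline; 5uM trimethyltin chloride positive control.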
# [13] = Tanguay_ZF_120hpf_JAW_legacy: (Legacy) Oregon State University Tanguay Lab 120 Hour Post-fertilization zebrafish Assay for Jaw Malformation (AID 2283638)
# Outline: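 Static waterborne exposure of dechorionated wild-type (Tropical 5D) zebrafish from 6 to 120 hpf at 28C, 0.64% DMSO vehicle; 5uM trimethyltin chloride served as positive control. Jaw morphology recorded as binary at 120 hpf.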
# [14] = Tanguay_ZF_120hpf_OTIC_legacy: (Legacy) Oregon State University Tanguay Lab 120 Hour Post-fertilization zebrafish Assay for Otic Vesicle Malformation (AID 2283639)
# Outline: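 Wild-type zebrafish larvae, whole-embryo exposure from early stage to 120 hpf at 28C. Binary brightfield scoring of otic vesicle morphology, fitted in the positive direction against the DMSO baseline.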
# [15] = Tanguay_ZF_120hpf_PE_legacy: (Legacy) Oregon State University Tanguay Lab 120 Hour Post-fertilization zebrafish Assay for Pericardial Edema (AID 2283640)
# Outline: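 Read-out is the presence or absence of pericardial edema at 120 hpf under brightfield, with gain of signal fitted against DMSO controls. Larvae (5D wild-type) were statically exposed at 28C with 0.64% final DMSO.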
# [16] = Tanguay_ZF_120hpf_PFIN_legacy: (Legacy) Oregon State University Tanguay Lab 120 Hour Post-fertilization zebrafish Assay for Pectoral Fin Malformation (AID 2283648);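 further: each larva judged yes or no for fin defect by brightfield with dead larvae skipped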
# Outline: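 Binary pectoral fin malformation call at 120 hpf by brightfield microscopy; 5D wild-type zebrafish, chorion removed at 4 hpf, one embryo per well from 6 hpf, static exposure at 28C; DMSO (0.64% final) as baseline.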
# [17] = Tanguay_ZF_120hpf_CFIN_legacy: (Legacy) Oregon State University Tanguay Lab 120 Hour Post-fertilization zebrafish Assay for Caudal Fin Malformation (AID 2283649)
# Outline: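 Embryos were collected from Tropical 5D wild-type adults and dechorionated at 4 hpf. At 6 hpf each was exposed, one per well, at 0.64% DMSO and 28C. At 120 hpf fin morphology was scored; dead embryos were excluded.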
# [18] = Tanguay_ZF_120hpf_BRAI_legacy: (Legacy) Oregon State University Tanguay Lab 120 Hour Post-fertilization zebrafish Assay for Brain Malformation (AID 2283641)
# Outline: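 Brain malformation in Tropical 5D zebrafish was recorded as a binary endpoint after static compound exposure from early development to 120 hpf at 28C. Activity was analysed against DMSO as negative control.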
# [19] = Tanguay_ZF_120hpf_EYE_legacy: (Legacy) Oregon State University Tanguay Lab 120 Hour Post-fertilization zebrafish Assay for Eye Malformation (AID 2283636);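 further: binary presence or absence of eye malformation scored by brightfield in 120 hpf larvae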
# Outline: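 5D wild-type embryos, pronase-dechorionated at 4 hpf; static exposure 6–120 hpf, 28C, dark; DMSO 0.64% final; 5uM trimethyltin chloride positive control. Binary eye-defect scoring at 120 hpf; dead embryos not scored.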
# [20] = Tanguay_ZF_120hpf_SOMI_legacy: (Legacy) Oregon State University Tanguay Lab 120 Hour Post-fertilization zebrafish Assay for Somite Malformation (AID 2283647)
# Outline: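 5D WT zebrafish; chorion removed 4 hpf; 1 embryo/well from 6 hpf; static exposure to 120 hpf, 28C, 0.64% DMSO final. Endpoint: somite malformation, binary, brightfield. Mortality excluded.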
smiles,measurement,setting,value
OC(Cn1cncn1)(Cn1cncn1)c1ccc(F)cc1F,outcome,[1],inactive
same,outcome,[2],inactive
same,outcome,[3],inactive
same,outcome,[4],inactive
same,outcome,[5],inactive
same,outcome,[6],inactive
same,outcome,[7],inactive
same,outcome,[8],inactive
same,outcome,[9],inactive
same,outcome,[10],inactive
same,outcome,[11],inactive
same,outcome,[12],inactive
same,outcome,[13],inactive
same,outcome,[14],inactive
same,outcome,[15],inactive
same,outcome,[16],inactive
same,outcome,[17],inactive
CC1(C)C(=O)N(Cl)C(=O)N1Cl,outcome,[1],inactive
same,outcome,[2],inactive
same,outcome,[5],inactive
same,outcome,[6],inactive
same,outcome,[7],inactive
same,outcome,[9],inactive
same,outcome,[10],inactive
same,outcome,[11],inactive
same,outcome,[12],inactive
same,outcome,[13],inactive
same,outcome,[14],inactive
same,outcome,[15],inactive
same,outcome,[18],inactive
same,outcome,[16],inactive
same,outcome,[17],inactive
CCOC(N)=O,outcome,[1],inactive
same,outcome,[2],inactive
same,outcome,[3],inactive
same,AC50,[4],88.1 µM (active)
same,outcome,[4],inactive
same,outcome,[5],inactive
same,outcome,[6],inactive
same,outcome,[7],inactive
same,outcome,[8],inactive
same,outcome,[9],inactive
same,outcome,[10],inactive
same,outcome,[11],inactive
same,outcome,[19],inactive
same,outcome,[12],inactive
same,outcome,[13],inactive
same,outcome,[14],inactive
same,outcome,[18],inactive
same,outcome,[20],inactive
same,outcome,[16],inactive
same,outcome,[17],inactive
Cn1c(=O)c2[nH]cnc2n(C)c1=O,outcome,[2],inactive
same,outcome,[4],inactive
same,outcome,[5],inactive
same,outcome,[6],inactive
same,outcome,[7],inactive
same,outcome,[8],inactive
same,outcome,[9],inactive
same,outcome,[10],inactive
same,outcome,[11],inactive
same,outcome,[19],inactive
same,outcome,[12],inactive
same,outcome,[13],inactive
same,outcome,[15],inactive
same,outcome,[16],inactive
OC[C@H]1O[C@@H]2O[C@H]3[C@H](O)[C@@H](O)[C@@H](O[C@H]4[C@H](O)[C@@H](O)[C@@H](O[C@H]5[C@H](O)[C@@H](O)[C@@H](O[C@H]6[C@H](O)[C@@H](O)[C@@H](O[C@H]7[C@H](O)[C@@H](O)[C@@H](O[C@H]1[C@H](O)[C@H]2O)O[C@@H]7CO)O[C@@H]6CO)O[C@@H]5CO)O[C@@H]4CO)O[C@@H]3CO,outcome,[9],inactive
same,outcome,[10],inactive
same,outcome,[11],inactive
same,outcome,[19],inactive
same,outcome,[12],inactive
same,outcome,[13],inactive
same,outcome,[14],inactive
same,outcome,[15],inactive
same,outcome,[18],inactive
same,outcome,[20],inactive
same,outcome,[16],inactive
same,outcome,[17],inactive
Cc1ncc([C@@H](CCCCCCc2ccc3c(n2)NCCC3)CC(=O)O)cn1,outcome,[9],inactive
same,outcome,[10],inactive
same,outcome,[11],inactive
same,outcome,[19],inactive
same,outcome,[12],inactive
same,outcome,[13],inactive
same,outcome,[15],inactive
same,outcome,[18],inactive
same,outcome,[20],inactive
same,outcome,[17],inactive
Cc1ccc(S(=O)(=O)NC(=O)NN2CCCCCC2)cc1,outcome,[9],inactive
same,outcome,[11],inactive
same,outcome,[19],inactive
same,outcome,[13],inactive
same,outcome,[14],inactive
same,outcome,[15],inactive
same,outcome,[18],inactive
same,outcome,[20],inactive
same,outcome,[16],inactive
same,outcome,[17],inactive
NC(=O)N(O)[C@@H]1COc2cc(OCc3ccccc3)ccc21,outcome,[9],inactive
same,outcome,[10],inactive
same,outcome,[19],inactive
same,outcome,[12],inactive
same,outcome,[13],inactive
same,outcome,[14],inactive
same,outcome,[15],inactive
same,outcome,[18],inactive
same,outcome,[20],inactive
same,outcome,[16],inactive
same,outcome,[17],inactive
